Assay results published in PubChem BioAssay.

Assay: binders of probe aFGF10 on microarray, primary screen, stem cell growth factor project, biochemical, small-molecule microarray, fluorescence 635/667 (AID 1071);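 further: score merges 667 nm spot intensity and signal to noise from triplicate slides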
Conditions: higher = more signal
With O=C1C2C=CC(C(O)c3ccc([N+](=O)[O-])cc3)N(Nc3ccccc3)C2C(=O)N1c1ccccc1 (stereo not given) the composite z-score was -0.115. Compound CC(=O)NCCCC[C@@H]1NC(=O)[C@H]2C[C@@H](C(=O)NCCCCCC[N+](C)(C)C)[C@@H](c3ccc(O)cc3)N2C1=O has a composite z-score of -0.351. Work on CCCC[C@H]1OB(O)C[C@H]2C1=C(COC)C[C@H]1C(=O)C=CC(=O)[C@H]12 yielded a composite z-score of 0.183. With C[C@@H](OCc1ccccc1)C1NC(=O)[C@@]23C(=O)N[C@@H](Cc4ccccc4)C2[C@H](C)[C@@]2(C)O[C@H]2C3/C=C/C/C=C\CNC(=O)[C@H](Cc2ccccc2)NC1=O (stereo not given in full) the composite z-score was 0.709. Compound C=CCC(OC(C)=O)[C@@H]1[C@@H](N(Cc2ccc(-c3cccc(C(F)(F)F)c3)o2)C(=O)c2cccc3ccccc23)c2cc(OCCCO)ccc2N1C(=O)c1ccc2ccccc2c1 (stereo not given in full) has a composite z-score of 0.224. COCCn1c(C(=O)N2CCCC2)cc2c1C[C@H]1CN(C(=O)c3ccccc3)[C@@](Cc3ccccc3)(C(=O)OC)[C@@H]21 gave a composite z-score of 0.888. Work on C=CC[C@@]12N=C(c3ccc(OCCCO)cc3)O[C@@H]1c1ccccc1N(Cc1ccccc1)C2=O yielded a composite z-score of 0.524. C[C@]1(C(=O)NCC(F)(F)F)c2ccccc2C(=O)N(Cc2ccc(OC(F)(F)F)cc2)[C@H]1c1ccc(CO)cc1 showed a composite z-score of 0.198. With O=C1N(CCS(=O)(=O)c2ccccc2)c2ccccc2[C@@H]2OC(c3ccc(OCCCO)cc3)=N[C@]12CCS(=O)(=O)c1ccccc1 the composite z-score was 0.291. CN(C)CCCC[C@@H]1NC(=O)[C@@H]2C[C@H](C(=O)NCCCCCCNC(=O)CS)[C@H](c3cccc(OCCO)c3)N2C1=O showed a composite z-score of 0.628. [N-]=[N+]=Nc1ccccc1[C@@H]1OC(c2ccc(OCCCO)cc2)=N[C@]1(Cc1ccccc1)C(N)=O showed a composite z-score of 0.505. C=CC[C@]1(C(=O)N(C)C)COC(c2ccc(OCCCO)cc2)=N1 showed a composite z-score of 0.744. In the case of O=C1O[C@@H](c2ccccc2)[C@@H](c2ccccc2)N2[C@@H](c3ccc(O)cc3)[C@]3(C(=O)Nc4ccc(C#CC5=CCCCC5)cc43)[C@@H](C(=O)N3CCCCCCC3)[C@H]12, the composite z-score is reported as 0.294. CCCCC(=C=CC[C@@H](O)c1cccc(OCCO)c1)C[C@@H](O)COCc1ccccc1 gave a composite z-score of 0.211. In the case of [N-]=[N+]=NCc1ccccc1C[C@]1(C(=O)O)COC(c2ccc(OCCCO)cc2)=N1, the composite z-score is reported as -0.461. In the case of COC(=O)[C@]1(CO)N=C(c2ccc(OCCCO)cc2)O[C@@H]1c1ccccc1CN=[N+]=[N-], the composite z-score is reported as -0.546. COc1ccc(NN2C(C(O)c3cc(C(F)(F)F)cc(C(F)(F)F)c3)C=CC3C(=O)N(C4CCCCC4)C(=O)C32)cc1 (stereo not given) showed a composite z-score of 0.397. Work on CN(C)CCCC[C@@H]1NC(=O)[C@H]2C[C@@H](C(=O)NCc3ccc(F)cc3)[C@@H](c3ccc(O)cc3)N2C1=O yielded a composite z-score of 0.268. For CCCC=C(CCC)[C@@H](NC(=O)c1ccccc1)c1ccc(C(=O)OC)cc1, the composite z-score was 0.752. C=CCC(OC(C)=O)[C@@H]1[C@@H](N(Cc2cccc3ccccc23)C(=O)c2cccc3ccccc23)c2cc(OCCCO)ccc2N1C(=O)Cc1ccc2ccccc2c1 (stereo not given in full) gave a composite z-score of 0.19. With C=C(COC)/C(=C/C[C@@H](OC(C)=O)c1ccccc1OCCO)c1cc(C(=O)OC)ccc1OC the composite z-score was 0.785. CO[C@H]1O[C@H](CO)[C@@H](OC(=O)Nc2ccc(C(F)(F)F)cc2)[C@H](OC(=O)Nc2ccccc2-c2ccccc2)[C@@H]1OC(=O)Nc1ccccc1-c1ccccc1 gave a composite z-score of 0.94. Work on CCOC(=O)C[C@H]1[C@H](OC(=O)c2ccc(-c3ccccc3)cc2)[C@@H](NC(=O)CC(C)C)c2cc(OCCCO)ccc2N1C(=O)Cc1ccc(OC)cc1 yielded a composite z-score of 0.135. With CCOC(=O)C[C@H]1[C@H](OC(=O)c2cc3ccccc3oc2=O)[C@@H](NC(=O)C2CCCCC2)c2cc(OCCCO)ccc2N1C(=O)Cc1ccc(OC)cc1 the composite z-score was 0.65. Compound N#Cc1ccc(C(O)C2C=CC3C(=O)NC(=O)C3N2Nc2ccccn2)cc1 (stereo not given) has a composite z-score of 0.311. With O=C1C2C=CC(C(O)c3cccs3)N(Nc3ccccc3)C2C(=O)N1c1ccccc1 (stereo not given) the composite z-score was 0.0873. With COC(=O)[C@@]1(Cc2ccc(OC)cc2)[C@H]2c3cc(C(=O)N4CCCC4)n(CCc4ccc(OC)c(Br)c4)c3C[C@H]2CN1C(=O)c1ccccc1 the composite z-score was 0.929. In the case of CO[C@H]1O[C@H](CO)[C@@H](OC(=O)Nc2ccc(C(F)(F)F)cc2)[C@H](OC(=O)Nc2ccccc2-c2ccccc2)[C@H]1OC(=O)Nc1ccccc1-c1ccccc1, the composite z-score is reported as 0.988. Work on CCOC(=O)C1=C(C(=O)OCC)N(S(=O)(=O)CC[Si](C)(C)C)[C@H](c2ccccc2)CC1 yielded a composite z-score of 0.2. CC(C)C(=C=CC[C@@H](O)c1ccccc1OCCO)C[C@@H](O)c1cc(Cl)cc(Cl)c1O showed a composite z-score of 0.961. With COc1ccc(C#Cc2ccc3c(c2)[C@]2(C(=O)N3)[C@H](C(=O)Nc3nc4ccccc4s3)[C@H]3C(=O)O[C@H](c4ccccc4)[C@H](c4ccccc4)N3[C@@H]2c2ccc(OCCO)cc2)cc1 the composite z-score was 0.977. Compound CC(=O)n1cc(C(O)C2C=CC3C(=O)N(c4ccccc4)C(=O)C3N2Nc2ccccc2F)c2ccccc21 (stereo not given) has a composite z-score of -0.274. Compound COCCOC(=O)N1C(=O)[C@@]2(c3cc(C#CC4(O)CCCCCC4)ccc31)[C@H](c1ccc(OCCO)cc1)N1[C@H](c3ccccc3)[C@H](c3ccccc3)OC(=O)[C@H]1[C@@H]2C(N)=O has a composite z-score of 1.05. COc1cc2c(cc1O)C(c1ccc(CN3CCCC3)cc1)N(Cc1ccc([N+](=O)[O-])o1)CC2 (stereo not given) showed a composite z-score of 0.0497. With COc1ccc(CCNC(=O)[C@@]2(C)c3ccccc3C(=O)N(Cc3cc(C(F)(F)F)cc(C(F)(F)F)c3)[C@H]2c2ccc(CO)cc2)cc1 the composite z-score was -0.27.
